# Candida biofilm: clotrimazole potentiators killing Candida biofilms, primary screen, with clotrimazole, Alamar Blue; C. albicans biofilm + clotrimazole; inhibition, % at 6 µM; actives 0.14% (n = 85,000); AID 834, 2007;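 active = inhibition above 20%; inactive = inhibition below 20%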;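 note: preformed 24 hr biofilms exposed to compound for 48 hr; 0% = biofilm without compound and 100% = blank killed by clotrimazole plus chlorhexidine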
# ERb SRC1 inh: inhibitors of ERβ-SRC1 coactivator interaction, primary screen, biochemical, TR-FRET, ERβ LBD, SRC-1 peptide. inhibition, % at 25.6 µM. TR-FRET ER-beta LBD / SRC1-Cy5 peptide binding; receptor agonist-loaded with 1 µM estradiol. actives 1.3% (n = 86,000). AID 633, 2007;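 active = compounds whose percent inhibition of the receptor-coactivator binding signal exceeds about 50% in the single-dose screen, limit read from the data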;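 note: 0% = receptor plus peptide wells without compound and 100% = peptide-only wells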
# Smad3 inh: Smad3/FoxH1 peptide binding inhibitors, primary screen, biochemical, TR-FRET; AID 630, 2007; Mothers against decapentaplegic homolog 3 (Homo sapiens), P84022; TR-FRET Smad3/Dy647-FoxH1 peptide binding, europium anti-His; actives 0.29% (n = 88,000); inhibition, % at 25 µM;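 active = compounds that reduce the energy-transfer binding signal between the protein and its labelled peptide by more than half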;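 note: 0% = Smad3 plus labelled peptide maximal FRET and 100% = peptide-only background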
# ERa SRC1 pot: enhancers of ERα–SRC-1 coactivator binding, primary screen, biochemical, TR-FRET, ERα LBD, low estradiol; Estrogen receptor (Homo sapiens), P03372; TR-FRET ERalpha-LBD/SRC-Cy5 coactivator binding, 2 h; 100 = basal binding, no effect; coactivator binding (% of control), % at 25.6 µM; actives 1.3% (n = 86,000); AID 639, 2007; in the data active = activity above about 200%;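 note: binding measured in presence of low estradiol as agonist stimulus; 0% = peptide alone without receptor and 100% = receptor with peptide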
# Target sequence (P03372 whole entry, looked up, the tested form may be a part): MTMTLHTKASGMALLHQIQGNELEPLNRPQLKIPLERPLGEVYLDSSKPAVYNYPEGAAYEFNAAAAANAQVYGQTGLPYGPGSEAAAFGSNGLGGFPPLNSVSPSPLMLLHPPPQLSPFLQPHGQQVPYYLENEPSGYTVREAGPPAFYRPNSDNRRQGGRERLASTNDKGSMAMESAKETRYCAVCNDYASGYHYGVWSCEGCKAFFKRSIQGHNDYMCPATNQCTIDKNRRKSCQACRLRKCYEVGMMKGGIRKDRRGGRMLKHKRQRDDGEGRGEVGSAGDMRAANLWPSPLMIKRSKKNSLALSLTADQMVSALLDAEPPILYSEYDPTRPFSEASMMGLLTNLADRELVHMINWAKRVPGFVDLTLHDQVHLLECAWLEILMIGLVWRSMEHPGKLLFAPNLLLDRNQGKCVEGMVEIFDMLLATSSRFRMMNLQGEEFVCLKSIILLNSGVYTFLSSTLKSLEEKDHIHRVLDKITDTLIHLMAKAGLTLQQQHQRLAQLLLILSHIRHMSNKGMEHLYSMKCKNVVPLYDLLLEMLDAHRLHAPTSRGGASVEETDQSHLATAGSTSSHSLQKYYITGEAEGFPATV
# ERa SRC1 inh: ERα–SRC-1 coactivator interaction inhibitors, primary screen, biochemical, TR-FRET, ERα LBD, estradiol-bound | Estrogen receptor (Homo sapiens), P03372 | TR-FRET ER-alpha LBD / SRC-1 peptide | inhibition, % at 25.6 µM | actives 1.7% (n = 86,000); in the data active = inhibition above about 50%;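 note: 0% = receptor plus peptide control and 100% = peptide only without receptor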
# * = called active by the depositor; i = inactive; . = no result given; [ ] = remark or other dose. Rows were chosen to be rich in hits. Some 3.6% of all compounds tested hit in one or more screens of this group.
SMILES,Candida biofilm,ERb SRC1 inh,Smad3 inh,ERa SRC1 pot,ERa SRC1 inh
Cn1c(SCC(=O)Nc2cccc(F)c2)nnc1-c1cc2ccccc2o1,7.9,0.1,-215.1,688.1*[fluorescence artefact?],-31.7
CCC(Sc1nc2c(cnn2-c2ccccc2)c(=O)[nH]1)C(=O)OC (centres undefined),1.0,-0.5,4.0,102.1,4.2
COC(=O)c1ccc(CSc2nc3c(cnn3-c3ccccc3)c(=O)[nH]2)o1,7.5,-18.3,12.1,258.1*[fluorescence artefact?],-38.3
COC(=O)c1ccc2c(c1)NC(=O)C1CCCN21 (centres undefined),7.9,21.8,55.9*[fluorescence artefact?],35.3,80.6*[fluorescence artefact?]
COc1cccc(C2C(C(=O)OCc3ccccc3)=C(C)Nc3ncnn32)c1OC (centres undefined),11.5,-0.7,-4.3,112.1,-2.8
COc1ccc(CC(=O)N2CC(C)CC(C)C2)cc1OC (centres undefined),3.8,84.2*[fluorescence artefact?],-5.2,93.2,-3.2
O=C1Nc2ccc(S(=O)(=O)NCc3ccccn3)c3cccc1c23,-1.6,61.2*[fluorescence artefact?],-10.2,80.8,32.8
COC(=O)CCCC(=O)Nc1c(F)c(F)c(F)c(F)c1F,8.7,-6.9,8.7,112.8,-6.9
O=C(COC(=O)c1ccccc1NCc1ccco1)Nc1ccc2c(c1)OCO2,1.5,18.0,-0.6,86.0,19.7
Clc1ccc(-c2nnc3sc(-c4ccc(Br)o4)nn23)cc1,8.2,56.4*[fluorescence artefact?],-24.4,143.5,55.8*[fluorescence artefact?]
Cc1ccc2c(c1)N[C@H](c1ccc(C(=O)O)cc1)c1cccn1-2,.,.,13.1,.,.
COC(=O)C(/C=N/OCc1ccc([N+](=O)[O-])cc1)NC(=O)c1cccc(Cl)c1 (centres undefined),10.5,20.4,-9.8,395.4*[fluorescence artefact?],24.5
C=CCn1c(SCC(=O)Nc2cccc(OC)c2)nnc1-c1cccnc1,-2.4,-5.9,1.4,225.9*,0.9
O=C(NNC(=O)c1ccc(SCC2CCCO2)c([N+](=O)[O-])c1)c1ccc(Cl)c([N+](=O)[O-])c1 (centres undefined),3.0,18.1,13.3,62.2,51.0*
CN1CCc2c(sc3c2c(=O)n(-c2ccccc2)c2nnc(SCc4ccccc4F)n32)C1,6.4,3.4,0.2,95.7,5.0
CCC(C)n1c(C)nc2c(c1=O)c1nc3ccccc3nc1n2-c1ccc2c(c1)OCCO2 (centres undefined),8.3,30.6,14.1,256.2*[fluorescence artefact?],44.4
CCCOc1ccc(Br)cc1/C=N/O,2.0,-8.3,-0.6,114.1,-1.5
O=C(CSc1nc2ccccc2o1)c1ccc2c(c1)OCCO2,7.0,-7.0,14.1,108.3,2.7
CCOC(=O)N1CCN(C(=O)CSc2nc3c(cnn3-c3ccc(C)cc3)c(=O)[nH]2)CC1,-2.6,-7.3,-0.2,112.5,-4.8
Cc1ccc(S(=O)(=O)N2CCN(C(=O)C3=COCCO3)CC2)cc1C,-1.1,-5.0,-0.3,88.5,-7.6
Cc1nc2ccccc2c(=O)n1/N=C/c1ccc(N(C)C)cc1,8.7,4.0,6.2,93.7,-3.1
Cc1cccc(N(C)S(=O)(=O)c2ccc3[nH]c(=O)c(=O)[nH]c3c2)c1,5.8,9.6,5.0,116.7,5.7
COc1ccc(C)cc1-n1nnnc1SCC(=O)NC(=O)NCc1ccco1,5.0,46.1,0.2,50.4,73.2*
COCCOC(=O)c1c(C)oc2ccc(NS(=O)(=O)c3ccc(C(=O)O)cc3)cc12,-2.8,53.7*[fluorescence artefact?],-1.7,49.2,39.0
O=C(Nc1ccc2oc(-c3ccccc3Cl)nc2c1)c1ncn[nH]1,-0.4,50.0*[fluorescence artefact?],3.7,224.1*[fluorescence artefact?],66.5*[fluorescence artefact?]
SMILES,Candida biofilm,ERb SRC1 inh,Smad3 inh,ERa SRC1 pot,ERa SRC1 inh
CC1(C)O[C@@H]2[C@@H](CO[C@H]2c2[nH]nc3c(=O)[nH]c(=O)[nH]c23)O1,.,.,-13.8,.,.
COc1ccc2nc(SCC(=O)N3CCN(c4ccc(F)cc4)CC3)c(C#N)cc2c1,3.7,19.4,4.3,481.4*[fluorescence artefact?],13.8
CCOc1cccc(NC(=O)CSc2nc(C)c3c(c2C#N)CCCC3)c1,7.8,4.1,-36.6,193.0,9.5
Cc1ccc(NCN2C(=O)C3C4C=CC(C4)C3C2=O)cc1 (centres undefined),1.4,0.0,4.8,126.8,-5.2
Clc1cccc(-c2nnc3sc(-c4ccc5c(c4)OCO5)nn23)c1,5.7,44.3,-0.7,198.9,55.2*
Cc1nc2ccccc2c(=O)n1/N=C/c1c(O)ccc2oc3c(c12)CCCC3,7.5,24.9,2.2,95.0,79.6*
COc1ccc(S(=O)(=O)Cc2ccc(C(=O)N3CCN(Cc4ccccc4)CC3)o2)cc1,3.5,0.6,6.5,139.2,-5.3
COc1nc(-c2ccc(C)cc2)ccc1-c1noc(-c2ccco2)n1,9.5,3.8,13.6,237.2*,0.8
Cn1c(C(=O)NCCN2CCN(Cc3ccccc3)CC2)cc2c(=O)n(C)c3ccccc3c21,-4.1,-2.6,-7.3,99.8,-3.3
O=C1NC2(CCCCC2)NN1c1ccccc1,6.2,0.4,-0.2,116.4,-8.2
O=C(CSc1nccn1Cc1ccccc1)NCc1ccccc1,2.6,0.7,-4.0,118.5,-1.9
CC(=O)c1cccc(NC(=O)CSc2nnc(-c3ccc(S(=O)(=O)N4CCCC4)cc3)o2)c1,3.4,-7.6,-18.8,261.3*,-20.9
N#CC1=C(N)SC(N)=C(C#N)C1CCC1CCCCC1,6.8,11.4,12.2,241.8*,15.2
O=C1c2ccsc2SCCN1Cc1cccc(Cl)c1,-1.7,-1.0,7.7,100.0,1.1
CCNc1nnc(-c2ccccc2OC)s1,4.4,73.1*[fluorescence artefact?],-9.6,72.8,5.8
CCOC(=O)C1=C(c2ccccc2)N=C2SCC(=O)N2C1c1ccc2c(c1)OCO2 (centres undefined),.,4.5,-3.1,123.0,3.6
Cc1cc(C)n2c(SC/C(O)=C(\C#N)c3nc4ccccc4[nH]3)nnc2n1,-1.0,68.8*[fluorescence artefact?],8.8,0.3,96.8*[fluorescence artefact?]
CSCCC1(C(=O)O)NC(c2ccccc2O)C2C(=O)N(C(C)C)C(=O)C21 (centres undefined),-4.4,-3.6,1.0,111.8,83.7*[fluorescence artefact?]
COc1ccc(-c2nnc3n2N=C(c2cccc(Br)c2)CS3)cc1OC,7.7,49.4,20.0,233.4*,39.4
O=C(c1cc(-c2ccncc2)nc2ccccc12)N1CCN(S(=O)(=O)/C=C/c2ccccc2)CC1,11.4,12.2,-6.2,92.2,14.2
CC1(C)CC(=O)C(CC2=C(O)CC(C)(C)CC2=O)=C(O)C1,3.5,-1.3,6.3,107.8,3.3
